Measured values: PubChem BioAssay AID1159580 (chemical genetic matrix, 2015)
Several values for one entry are separate records, joined by “and”; a condition that tells them apart may be missing. Equal values may be shown once. Screen size: about 5,500 compounds; about 2,000 (36%) were called active. Roughly 18% stayed inconclusive and do not appear here. Rule as the data show it: active = normalized growth mostly below about 0.91 (no sharp cut-off); inconclusive = no clear call, values can overlap the other calls; inactive = mostly above about 0.92. Some of the results follow.

Assay: chemical genetic growth profiling, strain panel (AID 1159580);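 also: tested at 20 µM; growth read once vehicle control cultures reached saturation at 30 °C; 1 = growth at the plate median or of vehicle wells; lower values mean less growth of the strain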
Details: S. cerevisiae deletion strains, growth OD

Measured: normalized growth

COc1cc(NS(=O)(=O)c2ccc(N)cc2)ncn1
inactive: locus YAL013W, strain DEP1, hits give low values 0.998 | locus YAL021C, strain ccr4, hits give low values 0.988 | locus YAL026C, strain drs2, hits give low values 0.978 | locus YAL030W, strain snc1, hits give low values 0.999 | locus YBL061C, strain skt5, hits give low values 0.987 | locus YBR009C, strain hhf1, hits give low values 0.996 | locus YBR021W, strain FUR4, hits give low values 1 | locus YBR023C, strain chs3, hits give low values 0.983 | locus YBR171W, strain sec66, hits give low values 0.968 | locus YBR229C, strain ROT2, hits give low values 0.955 | locus YBR231C, strain swc5, hits give low values 0.979 | locus YBR279W, strain paf1, hits give low values 0.964 | locus YCL011C, strain gbp2, hits give low values 0.968 | locus YCL016C, strain dcc1, hits give low values 0.981 | locus YCL029C, strain bik1, hits give low values 0.977 | locus YCL061C, strain MRC1, hits give low values 0.979 | locus YCL069W, strain vba3, hits give low values 0.98 | locus YCR088W, strain abp1, hits give low values 0.97 | locus YDL005C, strain med2, hits give low values 0.978 | locus YDL035C, strain GPR1, hits give low values 0.993 | locus YDL040C, strain nat1, hits give low values 0.969 | locus YDL074C, strain BRE1, hits give low values 0.966 | locus YDL101C, strain DUN1, hits give low values 0.979 | locus YDL134C, strain PPH21, hits give low values 1.01 | locus YDL185W, strain tfp1, hits give low values 0.983 | locus YDL192W, strain arf1, hits give low values 0.978 | locus YDR001C, strain nth1, hits give low values 0.973 | locus YDR069C, strain doa4, hits give low values 1.03 | locus YDR101C, strain arx1, hits give low values 0.972 | locus YDR137W, strain rgp1, hits give low values 0.991 | locus YDR159W, strain sac3, hits give low values 0.916 | locus YDR162C, strain NBP2, hits give low values 0.995 | locus YDR195W, strain ref2 0.918 | locus YDR297W, strain sur2, hits give low values 1 | locus YDR318W, strain mcm21, hits give low values 0.988 | locus YDR334W, strain swr1, hits give low values 0.948 | locus YDR335W, strain msn5, hits give low values 0.971 | locus YDR388W, hits give low values 0.979 | locus YDR392W, strain spt3, hits give low values 0.982 | locus YDR502C, strain sam2, hits give low values 0.984 | locus YEL003W, strain gim4, hits give low values 1 | locus YEL037C, strain rad23, hits give low values 0.999 | locus YEL061C, strain CIN8 (second series), hits give low values 0.96 | locus YEL061C, strain CIN8, hits give low values 0.982 | locus YER015W, strain faa2, hits give low values 0.984 | locus YER016W, strain bim1, hits give low values 0.992 | locus YER110C, hits give low values 0.973 | locus YER111C, strain swi4, hits give low values 0.968 | locus YER155C, strain BEM2 (second series), hits give low values 0.975 | locus YER155C, strain BEM2, hits give low values 1 | locus YER167W, strain BCK2, hits give low values 0.992 | locus YFR010W, strain ubp6, hits give low values 0.97 | locus YGL078C, strain dbp3, hits give low values 0.977 | locus YGL086W, strain mad1, hits give low values 0.981 | locus YGL167C, strain pmr1, hits give low values 0.981 | locus YGL173C, strain kem1, hits give low values 0.993 | locus YGL227W, strain vid30, hits give low values 0.959 | locus YGL240W, strain doc1, hits give low values 0.958 | locus YGL248W, strain PDE1, hits give low values 0.978 | locus YGL253W, strain hxk2, hits give low values 0.979 | locus YGR078C, strain PAC10, hits give low values 0.977 | locus YGR135W, strain pre9, hits give low values 0.999 | locus YGR252W, strain gcn5, hits give low values 0.987 | locus YHR013C, strain ard1, hits give low values 0.986 | locus YHR027C, strain rpn1, hits give low values 0.983 | locus YHR030C, strain SLT2, hits give low values 0.997 and 0.991 | locus YHR079C, strain IRE1 (second series), hits give low values 0.99 | locus YHR079C, strain IRE1, hits give low values 0.97 | locus YHR094C, strain hxt1, hits give low values 0.987 | locus YHR129C, strain ARP1, hits give low values 0.995 | locus YHR142W, strain chs7, hits give low values 0.968 | locus YHR200W, strain rpn10, hits give low values 0.982 | locus YIL066C, strain RNR3, hits give low values 0.976 | locus YIL073C, strain SPO22, hits give low values 1.02 | locus YIL125W, strain kgd1, hits give low values 0.982 | locus YIR030C, strain dcg1, hits give low values 0.974 | locus YJL092W, strain hpr5, hits give low values 0.98 | locus YJL095W, strain BCK1 (second series), hits give low values 0.976 | locus YJL095W, strain BCK1, hits give low values 0.989 and 0.983 | locus YJL115W, strain asf1, hits give low values 0.964 | locus YJL129C, strain trk1, hits give low values 0.963 | locus YJL134W, strain LCB3, hits give low values 0.992 | locus YJL154C, strain vps35, hits give low values 0.971 | locus YJL164C, strain tpk1, hits give low values 1 | locus YJL166W, strain qcr8, hits give low values 0.982 | locus YJL168C, strain set2, hits give low values 0.985 | locus YJL187C, strain SWE1 (second series), hits give low values 0.962 | locus YJL187C, strain SWE1, hits give low values 0.981 | locus YJR043C, strain POL32, hits give low values 0.994 | locus YJR066W, strain TOR1, hits give low values 0.943
